# Data: PubChem BioAssay AID1233 (SRMLSC, 2008)
# Entries with a potency or affinity are not part of this list. The source made the active and inactive calls.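 Rule for the calls: active = a dose-response curve fit returns a half-maximal inhibitory concentration, extrapolated values included; inactive = the fit returns no such concentration.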
# Molecular target: HMG-CoA reductase [Enterococcus faecalis] (UniProt Q9FD70)
# Experiment: inhibitors of E. faecalis class II HMGR, confirmation, biochemical, Enterococcus faecalis (AID 1233)
# Conditions: purified E. faecalis HMGR, NADPH absorbance 340 nm kinetics; series mostly up to 100 µM
row,Structure (SMILES),outcome
1,COCCCNC(=O)CN(c1cc(Cl)ccc1OC)S(=O)(=O)c1ccc(C)c([N+](=O)[O-])c1,inactive
2,CC1CN(C(=O)c2ccncc2)CC(C)O1 (stereo not given),inactive
3,O=C(COC(=O)Cc1c(Cl)cccc1Cl)NCCC1=CCCCC1,inactive
4,Cc1cnc(NC(=O)c2cc3ccccc3o2)s1,inactive
5,COc1ccc(OC)c(NC(=O)NNC(=O)CCCOc2ccc(Cl)cc2C)c1,inactive
6,COc1ccc(-c2nnc(SC(C)C(=O)Nc3ccc4c(c3)OCCO4)o2)cc1 (stereo not given),inactive
7,COc1ccc(C)cc1NC(=O)C(Sc1nnnn1C)c1ccccc1 (stereo not given),inactive
8,CC(C)OCCCNC(=O)Nc1cccc2ccccc12,inactive
9,Cc1cccnc1NC(=O)Cn1nc([N+](=O)[O-])cc1C,inactive
10,Cc1ccc(-n2c(SCC(=O)N(C)C3CCS(=O)(=O)C3)nc3ccccc3c2=O)cc1 (stereo not given),inactive
11,OCCC1CN(Cc2cccs2)CCN1Cc1ccccc1 (stereo not given),inactive
12,Cc1ccc(C(=O)CC2(O)C(=O)N(C)c3ccccc32)s1 (stereo not given),inactive
13,O=C(Nc1ccc2c(c1)OCO2)c1ccc(COc2ccc3c(c2)CCC3)o1,inactive
14,O=C(Cc1ccccc1)Nc1ccccc1CO,inactive
15,COc1ccc(N=CC2=C(O)c3ccccc3C2=O)c(OC)c1,inactive
16,Cc1[nH]nc2c1C(CCc1ccccc1)C(C#N)=C(N)O2 (stereo not given),inactive
17,O=C(NCCCN1CCOCC1)c1cn(-c2ccccc2)nc1-c1cccs1,inactive
18,CC(C)NC(=O)c1ccccc1NC(=O)C(C)Oc1ccccc1 (stereo not given),inactive
19,Cc1ccsc1/C=C1/NC(=O)N(Cc2ccc(F)cc2)C1=O,inactive
20,COc1ccc2oc(=Nc3ccc(C(=O)O)cc3)c(C(=O)NCc3ccco3)cc2c1,inactive
21,Cc1cc(NC(=O)c2c(F)cccc2Cl)no1,inactive
22,COc1ccc(-c2csc(N(CC3CCCO3)C(=O)c3ccco3)n2)cc1 (stereo not given),inactive
23,COc1ccc(/C=N/Nc2nccnc2Cl)c(OC)c1,inactive
24,CCC1Oc2ccccc2N(CC(=O)NCc2ccco2)C1=O (stereo not given),inactive
25,CS(=O)(=O)N(CC(N)=O)c1cccc(Br)c1,inactive
